{"source": "the antibiotic and cytotoxicity screens of Wong et al. (2023)", "note": "The whole screen tested about 39,000 compounds, of which about 3,300 (8.5%) were called active. Many of the other results were omitted from the sample, so actives are more common in it than they were.", "data": [{"system": "HepG2", "experiment": "cytotoxicity call (relative viability < 0.9)", "details": "10 µM", "values": [{"smiles": "COc1ccc(CN(C)C[C@H]2OCCCC[C@H](C)Oc3ccc(NS(=O)(=O)c4ccc(C)cc4)cc3C(=O)N([C@H](C)CO)C[C@H]2C)cc1", "cytotoxicity call": "inactive"}, {"smiles": "C[C@@H]1CCCCO[C@@H](CN(C)C(=O)Nc2ccc(F)cc2)[C@@H](C)CN([C@@H](C)CO)C(=O)c2cc(NC(=O)C3CCCCC3)ccc2O1", "cytotoxicity call": "inactive"}, {"smiles": "Cc1ccc(S(=O)(=O)N(C)C[C@H]2Oc3c(NS(=O)(=O)c4cccs4)cccc3C(=O)N([C@H](C)CO)C[C@@H]2C)cc1", "cytotoxicity call": "inactive"}, {"smiles": "C[C@@H]1CCCCO[C@@H](CN(C)Cc2ccc(C(F)(F)F)cc2)[C@H](C)CN([C@@H](C)CO)C(=O)c2cc(NC(=O)C3CCCCC3)ccc2O1", "cytotoxicity call": "inactive"}, {"smiles": "COCC(=O)NCc1n[nH]c(=O)c2ccccc12", "cytotoxicity call": "inactive"}, {"smiles": "CN1CCN(C(=O)C[C@H]2CC[C@H]3[C@@H](COC[C@H](O)CN3C(=O)Nc3ccc4c(c3)OCO4)O2)CC1", "cytotoxicity call": "inactive"}, {"smiles": "Cc1ccc(S(=O)(=O)Nc2ccc3c(c2)C(=O)N([C@@H](C)CO)C[C@H](C)[C@@H](CN(C)S(C)(=O)=O)OCCCC[C@H](C)O3)cc1", "cytotoxicity call": "inactive"}, {"smiles": "O=C(C[C@@H]1CC[C@H]2[C@@H](COC[C@@H](O)CN2C(=O)Nc2ccc(Cl)cc2)O1)NC1Cc2ccccc2C1", "cytotoxicity call": "inactive"}, {"smiles": "CC(C)Oc1cccc(CC(=O)N2CCC[C@](CC[N+]34CCC(c5ccccc5)(CC3)CC4)(c3ccc(Cl)c(Cl)c3)C2)c1", "cytotoxicity call": "inactive"}, {"smiles": "COCCNC(=O)C[C@@H]1CC[C@@H]2[C@H](COc3ccc(NS(=O)(=O)c4ccc(Cl)cc4)cc3C(=O)N2C)O1", "cytotoxicity call": "inactive"}, {"smiles": "CN(C)C(=O)[C@@H]1[C@@H](CO)[C@@H]2Cn3c(ccc(C4=CCCC4)c3=O)[C@H]1N2S(=O)(=O)c1cn(C)cn1", "cytotoxicity call": "inactive"}, {"smiles": "C[C@@H]1CN([C@@H](C)CO)C(=O)CCCn2nncc2CO[C@H]1CN(C)C(=O)C1CC1", "cytotoxicity call": "inactive"}, {"smiles": "O=S(=O)(c1ccc(-n2cnnn2)cc1)N1CCNCC1", "cytotoxicity call": "inactive"}, {"smiles": "C[C@@H]1CN([C@H](C)CO)C(=O)Cc2cc(NS(=O)(=O)c3ccc(F)cc3)ccc2O[C@H]1CN(C)CC1CC1", "cytotoxicity call": "inactive"}, {"smiles": "C[C@H]1CN([C@@H](C)CO)C(=O)c2cc(NC(=O)Nc3cccc4ccccc34)ccc2O[C@H]1CN(C)Cc1ccc(-c2ccccc2)cc1", "cytotoxicity call": "inactive"}, {"smiles": "C[C@@H]1CN([C@@H](C)CO)C(=O)c2cccc(NC(=O)Nc3cccc4ccccc34)c2O[C@H]1CN(C)S(=O)(=O)c1ccc2ncsc2c1", "cytotoxicity call": "inactive"}, {"smiles": "C[C@@H]1CCCCO[C@H](CN(C)Cc2ccc(Cl)c(Cl)c2)[C@H](C)CN([C@@H](C)CO)C(=O)c2cc(NC(=O)CCC(F)(F)F)ccc2O1", "cytotoxicity call": "active"}, {"smiles": "C[C@@H]1CN([C@H](C)CO)C(=O)Cc2cc(NS(=O)(=O)c3ccc(F)cc3)ccc2O[C@H]1CN(C)S(=O)(=O)c1cccs1", "cytotoxicity call": "inactive"}, {"smiles": "C[C@@H]1CCCCO[C@H](CN(C)S(=O)(=O)c2ccc(F)cc2)[C@@H](C)CN([C@H](C)CO)C(=O)c2cc(NC(=O)Cc3ccccc3)ccc2O1", "cytotoxicity call": "active"}, {"smiles": "C[C@H]1CN([C@@H](C)CO)C(=O)c2c(c3ccccc3n2C)-c2ccccc2CO[C@@H]1CN(C)Cc1ccccc1C(F)(F)F", "cytotoxicity call": "inactive"}, {"smiles": "C[C@H]1CN([C@@H](C)CO)C(=O)Cc2cc(NC(=O)NC3CCCCC3)ccc2O[C@H]1CN(C)C(=O)Nc1ccc(C(F)(F)F)cc1", "cytotoxicity call": "inactive"}, {"smiles": "CCCN1C[C@H](C)[C@@H](OC)CN(C)C(=O)c2cc(NS(=O)(=O)c3cn(C)cn3)ccc2OC[C@H]1C", "cytotoxicity call": "inactive"}, {"smiles": "CNC(=NC#N)NCCSCc1nc[nH]c1C", "cytotoxicity call": "inactive"}, {"smiles": "CC(C)=CCc1c2c(c3occ(-c4ccc(O)c(O)c4)c(=O)c3c1O)C=CC(C)(C)O2", "cytotoxicity call": "active"}, {"smiles": "C[C@@H]1CN([C@H](C)CO)S(=O)(=O)c2ccc(C#C[C@@H](C)O)cc2O[C@@H]1CN(C)C(=O)C1CCCCC1", "cytotoxicity call": "inactive"}, {"smiles": "C[C@H]1CCCCO[C@H](CN(C)Cc2ccccc2)[C@@H](C)CN([C@@H](C)CO)C(=O)c2cc(NC(=O)Nc3ccc(F)cc3)ccc2O1", "cytotoxicity call": "active"}, {"smiles": "COc1ccc([N+](=O)[O-])cc1CNCCO", "cytotoxicity call": "inactive"}, {"smiles": "CC(=O)O[C@@H]1[C@@H](O[C@@H]2O[C@H](CO)[C@@H](O)[C@H](O)[C@H]2O)[C@@H](O)[C@H](OC[C@H]2O[C@@H](Oc3c(-c4ccc(O)c(O)c4)oc4cc(O)cc(O)c4c3=O)[C@H](O)[C@@H](O)[C@H]2O)O[C@H]1C", "cytotoxicity call": "active"}, {"smiles": "COc1ccc(S(=O)(=O)Nc2ccc3c(c2)CC(=O)N([C@@H](C)CO)C[C@H](C)[C@H](CN(C)C)O3)cc1", "cytotoxicity call": "inactive"}, {"smiles": "Nc1ncnc2c1ncn2[C@@H]1O[C@H](CO)[C@@H](O)[C@H]1O", "cytotoxicity call": "inactive"}, {"smiles": "COc1ccc(S(=O)(=O)Nc2ccc3c(c2)C(=O)N([C@H](C)CO)C[C@H](C)[C@@H](CN(C)S(=O)(=O)c2ccc(Cl)cc2)OCCCC[C@H](C)O3)cc1", "cytotoxicity call": "inactive"}, {"smiles": "Cc1cc(=O)nc(SCC(N)=O)[nH]1", "cytotoxicity call": "active"}, {"smiles": "COc1ccc(NC(=O)N(C)C[C@H]2OCCCC[C@H](C)Oc3ccc(NC(=O)C4CCCCC4)cc3C(=O)N([C@H](C)CO)C[C@H]2C)cc1", "cytotoxicity call": "inactive"}, {"smiles": "CC(C)C#Cc1cnc2c(c1)C(=O)N([C@@H](C)CO)C[C@H](C)[C@H](CN(C)S(=O)(=O)c1cn(C)cn1)O2", "cytotoxicity call": "inactive"}, {"smiles": "O=C(C[C@H]1CC[C@H]2[C@@H](COC[C@@H](O)CN2S(=O)(=O)c2ccccc2)O1)NCc1ccc2c(c1)OCO2", "cytotoxicity call": "inactive"}, {"smiles": "C[C@H](CO)N1C[C@H](C)[C@H](CN(C)C(=O)Nc2ccccc2)OCCCC[C@H](C)Oc2ccc(NC(=O)c3ccccc3)cc2C1=O", "cytotoxicity call": "inactive"}, {"smiles": "C[C@@H]1CCCCO[C@@H](CN(C)C(=O)CCCN(C)C)[C@@H](C)CN([C@H](C)CO)C(=O)c2cc(NS(C)(=O)=O)ccc2O1", "cytotoxicity call": "inactive"}, {"smiles": "CC1CCC2(C(=O)O)CCC3(C)C(=CCC4C5(C)CCC(O)C(C)(C)C5CCC43C)C2C1C", "note": "(stereo unspecified)", "cytotoxicity call": "active"}, {"smiles": "C[C@@H]1CN([C@@H](C)CO)S(=O)(=O)c2ccc(C#Cc3ccccc3F)cc2O[C@@H]1CN(C)C(=O)c1ccc2c(c1)OCO2", "cytotoxicity call": "active"}, {"smiles": "C[C@H](CO)N1C[C@H](C)[C@@H](CN(C)Cc2ccc(Cl)c(Cl)c2)OCCCC[C@H](C)Oc2ccc(NS(=O)(=O)c3ccc(Cl)cc3)cc2C1=O", "cytotoxicity call": "inactive"}, {"smiles": "Cc1ccc(S(=O)(=O)Nc2cccc3c2O[C@H](CN(C)Cc2ccc(Oc4ccccc4)cc2)[C@@H](C)CN([C@@H](C)CO)C3=O)cc1", "cytotoxicity call": "inactive"}, {"smiles": "C[C@@H](N)c1cnn(-c2ccccc2F)c1", "cytotoxicity call": "inactive"}, {"smiles": "C[C@H]1CN([C@@H](C)CO)C(=O)c2cccc(NC(=O)C3CCOCC3)c2O[C@@H]1CN(C)S(=O)(=O)c1ccc(F)cc1", "cytotoxicity call": "inactive"}, {"smiles": "O=C(O)C1(c2ccccc2)CCCC1", "cytotoxicity call": "inactive"}, {"smiles": "[Fe+3].CC/1=C(CCC(=O)O)/C/2=C/c3[nH]c(c(c3CCC(=O)O)C)/C=C/3\\N=C(/C=C/4\\N=C(\\C=C1/N2)C(=C4C)C=C)C(=C3C)C=C", "cytotoxicity call": "active"}, {"smiles": "COc1ccc(S(=O)(=O)Nc2ccc3c(c2)C(=O)N([C@H](C)CO)C[C@@H](C)[C@H](CN(C)Cc2ccc(Cl)c(Cl)c2)OCCCC[C@@H](C)O3)cc1", "cytotoxicity call": "active"}, {"smiles": "Cc1ccc(S(=O)(=O)N2C[C@@H](O)COC[C@H]3O[C@H](CC(=O)N[C@@H]4CCN(Cc5ccccc5)C4)CC[C@@H]32)cc1", "cytotoxicity call": "inactive"}, {"smiles": "O=C(C[C@@H]1C[C@H]2c3cc(NC(=O)Cc4ccncc4)ccc3O[C@H]2[C@H](CO)O1)NCc1ccc2c(c1)OCO2", "cytotoxicity call": "inactive"}, {"smiles": "CC(=O)N[C@H]1[C@@H](OCc2ccccc2)O[C@H](C(=O)O)[C@@H](OC(C)=O)[C@@H]1OC(C)=O", "cytotoxicity call": "inactive"}, {"smiles": "C[C@H]1CN([C@@H](C)CO)C(=O)c2cccc(NC(=O)Nc3ccc(C(F)(F)F)cc3)c2O[C@@H]1CN(C)Cc1ccc(Cl)c(Cl)c1", "cytotoxicity call": "active"}, {"smiles": "C[C@@H]1CCCCO[C@@H](CN(C)Cc2ccc(C(F)(F)F)cc2)[C@@H](C)CN([C@@H](C)CO)C(=O)c2cc(NC(=O)C3CCCCC3)ccc2O1", "cytotoxicity call": "inactive"}, {"smiles": "Cc1noc(C)c1NC(=O)Nc1ccc2c(c1)C(=O)N([C@H](C)CO)C[C@@H](C)[C@@H](CN(C)C(=O)Nc1ccc(C(F)(F)F)cc1)O2", "cytotoxicity call": "inactive"}, {"smiles": "C[C@H](CO)N1C[C@H](C)[C@@H](CN(C)Cc2ccc(Oc3ccccc3)cc2)Oc2c(NC(=O)Nc3ccc4c(c3)OCO4)cccc2C1=O", "cytotoxicity call": "inactive"}, {"smiles": "C[C@@H]1CN([C@H](C)CO)C(=O)c2cc(NC(=O)NC3CCCCC3)ccc2O[C@H]1CN(C)S(=O)(=O)c1cn(C)cn1", "cytotoxicity call": "inactive"}, {"smiles": "C[C@H](CO)N1C[C@H](C)[C@@H](CN(C)Cc2ccccc2)OCc2ccccc2-c2c(n(C)c3ccccc23)C1=O", "cytotoxicity call": "active"}, {"smiles": "Cc1ccc(S(=O)(=O)N(C)C[C@@H]2OCCCC[C@@H](C)Oc3ccc(NC(=O)Nc4ccc(C(F)(F)F)cc4)cc3C(=O)N([C@@H](C)CO)C[C@H]2C)cc1", "cytotoxicity call": "active"}]}]}
